# Assay results published in publication PMC9911399, “Two distinct binding modes provide the RNA-binding protein RbFox with extraordinary sequence specificity”.
# Numbering of substitutions follows the chain as printed; changes in the protein carry UniProt numbers. In all, about 16,000 sequences were measured (“ka relative to ugcaugu”: median about 0.096, highest 2% from about 0.35 on). Only a selection was taken, and the highest values are over-represented in it overall.
# T1: RBFOX1 RRM RbFoxmut (Fox-RRM*) (Homo sapiens, UniProt Q9NWB1 109-208, R118D;E147R;N151S;E152T)
# T1 sequence: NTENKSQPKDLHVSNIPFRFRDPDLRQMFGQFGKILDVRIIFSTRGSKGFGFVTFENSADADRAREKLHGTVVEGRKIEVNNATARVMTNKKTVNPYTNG
# B1: AGUGCCU (DNA:RNA)
# RNA: GGGAGACCGGAAUUCAGAUUGUCCAGUGCCUUUAAAUCCCGUCGUAGCCACCA
# DNA 1: CAATCTGAATTCCGGTCTCCC
# DNA 2: TGGTGGCTACGACGGGATT
# B2: CAGUGCG (DNA:RNA)
# RNA: B1 RNA with A25C, G26A, U27G, G28U, C29G, U31G
# DNA 1: CAATCTGAATTCCGGTCTCCC
# DNA 2: TGGTGGCTACGACGGGATT
# B3: ACUUGCG (DNA:RNA)
# RNA: B1 RNA with G26C, G28U, C29G, U31G
# DNA 1: CAATCTGAATTCCGGTCTCCC
# DNA 2: TGGTGGCTACGACGGGATT
# B4: CCUUAUC (DNA:RNA)
# RNA: B1 RNA with A25C, G26C, G28U, C29A, C30U, U31C
# DNA 1: CAATCTGAATTCCGGTCTCCC
# DNA 2: TGGTGGCTACGACGGGATT
# B5: AAAUGUC (DNA:RNA)
# RNA: B1 RNA with G26A, U27A, G28U, C29G, C30U, U31C
# DNA 1: CAATCTGAATTCCGGTCTCCC
# DNA 2: TGGTGGCTACGACGGGATT
# B6: CUAUAGG (DNA:RNA)
# RNA: GGGAGACCGGAAUUCAGAUUGUCCCUAUAGGUUAAAUCCCGUCGUAGCCACCA
# DNA 1: CAATCTGAATTCCGGTCTCCC
# DNA 2: TGGTGGCTACGACGGGATT
# B7: CUGCGUG (DNA:RNA)
# RNA: B6 RNA with A27G, U28C, A29G, G30U
# DNA 1: CAATCTGAATTCCGGTCTCCC
# DNA 2: TGGTGGCTACGACGGGATT
# B8: CCUAGCA (DNA:RNA)
# RNA: B1 RNA with A25C, G26C, G28A, C29G, U31A
# DNA 1: CAATCTGAATTCCGGTCTCCC
# DNA 2: TGGTGGCTACGACGGGATT
# B9: UUGCUUG (DNA:RNA)
# RNA: B6 RNA with C25U, A27G, U28C, A29U, G30U
# DNA 1: CAATCTGAATTCCGGTCTCCC
# DNA 2: TGGTGGCTACGACGGGATT
# B10: UUGUUGC (DNA:RNA)
# RNA: B6 RNA with C25U, A27G, A29U, G31C
# DNA 1: CAATCTGAATTCCGGTCTCCC
# DNA 2: TGGTGGCTACGACGGGATT
# B11: UCCUUGC (DNA:RNA)
# RNA: B6 RNA with C25U, U26C, A27C, A29U, G31C
# DNA 1: CAATCTGAATTCCGGTCTCCC
# DNA 2: TGGTGGCTACGACGGGATT
# B12: GUCGUGC (DNA:RNA)
# RNA: B6 RNA with C25G, A27C, U28G, A29U, G31C
# DNA 1: CAATCTGAATTCCGGTCTCCC
# DNA 2: TGGTGGCTACGACGGGATT
# B13: GUGCUUG (DNA:RNA)
# RNA: B6 RNA with C25G, A27G, U28C, A29U, G30U
# DNA 1: CAATCTGAATTCCGGTCTCCC
# DNA 2: TGGTGGCTACGACGGGATT
# B14: UCCGUGC (DNA:RNA)
# RNA: B1 RNA with A25U, G26C, U27C, C29U, C30G, U31C
# DNA 1: CAATCTGAATTCCGGTCTCCC
# DNA 2: TGGTGGCTACGACGGGATT
# B15: CGGGAUC (DNA:RNA)
# RNA: B1 RNA with A25C, U27G, C29A, C30U, U31C
# DNA 1: CAATCTGAATTCCGGTCTCCC
# DNA 2: TGGTGGCTACGACGGGATT
# B16: GUAUCGU (DNA:RNA)
# RNA: B6 RNA with C25G, A29C, G31U
# DNA 1: CAATCTGAATTCCGGTCTCCC
# DNA 2: TGGTGGCTACGACGGGATT
# B17: CGUCCGU (DNA:RNA)
# RNA: B1 RNA with A25C, G28C, C30G
# DNA 1: CAATCTGAATTCCGGTCTCCC
# DNA 2: TGGTGGCTACGACGGGATT
# B18: GGAUUGU (DNA:RNA)
# RNA: B6 RNA with C25G, U26G, A29U, G31U
# DNA 1: CAATCTGAATTCCGGTCTCCC
# DNA 2: TGGTGGCTACGACGGGATT
# B19: GUCCGGA (DNA:RNA)
# RNA: B6 RNA with C25G, A27C, U28C, A29G, G31A
# DNA 1: CAATCTGAATTCCGGTCTCCC
# DNA 2: TGGTGGCTACGACGGGATT
# B20: CGGAUUG (DNA:RNA)
# RNA: B6 RNA with U26G, A27G, U28A, A29U, G30U
# DNA 1: CAATCTGAATTCCGGTCTCCC
# DNA 2: TGGTGGCTACGACGGGATT
# B21: UGAUAUA (DNA:RNA)
# RNA: B6 RNA with C25U, U26G, G30U, G31A
# DNA 1: CAATCTGAATTCCGGTCTCCC
# DNA 2: TGGTGGCTACGACGGGATT
# B22: CGUAUCG (DNA:RNA)
# RNA: B1 RNA with A25C, G28A, C29U, U31G
# DNA 1: CAATCTGAATTCCGGTCTCCC
# DNA 2: TGGTGGCTACGACGGGATT
# B23: UGAUAUC (DNA:RNA)
# RNA: B6 RNA with C25U, U26G, G30U, G31C
# DNA 1: CAATCTGAATTCCGGTCTCCC
# DNA 2: TGGTGGCTACGACGGGATT
# B24: UGAUAUG (DNA:RNA)
# RNA: B6 RNA with C25U, U26G, G30U
# DNA 1: CAATCTGAATTCCGGTCTCCC
# DNA 2: TGGTGGCTACGACGGGATT
# B25: CACCGGA (DNA:RNA)
# RNA: B6 RNA with U26A, A27C, U28C, A29G, G31A
# DNA 1: CAATCTGAATTCCGGTCTCCC
# DNA 2: TGGTGGCTACGACGGGATT
# B26: GUAUUGU (DNA:RNA)
# RNA: B6 RNA with C25G, A29U, G31U
# DNA 1: CAATCTGAATTCCGGTCTCCC
# DNA 2: TGGTGGCTACGACGGGATT
# B27: GUCCCGU (DNA:RNA)
# RNA: B1 RNA with A25G, G26U, U27C, G28C, C30G
# DNA 1: CAATCTGAATTCCGGTCTCCC
# DNA 2: TGGTGGCTACGACGGGATT
# B28: AUUCGUU (DNA:RNA)
# RNA: B1 RNA with G26U, G28C, C29G, C30U
# DNA 1: CAATCTGAATTCCGGTCTCCC
# DNA 2: TGGTGGCTACGACGGGATT
# B29: UUAGGAG (DNA:RNA)
# RNA: B6 RNA with C25U, U28G, A29G, G30A
# DNA 1: CAATCTGAATTCCGGTCTCCC
# DNA 2: TGGTGGCTACGACGGGATT
# B30: AGGCUCU (DNA:RNA)
# RNA: B1 RNA with U27G, G28C, C29U
# DNA 1: CAATCTGAATTCCGGTCTCCC
# DNA 2: TGGTGGCTACGACGGGATT
# B31: CGCGGGG (DNA:RNA)
# RNA: B6 RNA with U26G, A27C, U28G, A29G
# DNA 1: CAATCTGAATTCCGGTCTCCC
# DNA 2: TGGTGGCTACGACGGGATT
# Biological target: T1, RBFOX1 RRM RbFoxmut (Fox-RRM*)
# Experiment: EMSA; HiTS-Eq, 1 nM pool, 10 min; buffer printed only for the single-RNA assays: 10 mM Tris pH 7.5, 150 mM NaCl, 3.4 mM EDTA, 0.001% NP-40, 30 C
# Settings: tags: His6 N-terminal (pET28a); label: 5' 32P
# Summary of the method: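 Purified wild-type or mutant RbFox RRM at increasing concentrations was equilibrated with 1 nM of 5′-radiolabelled RNA carrying 7 randomized nucleotides for 10 min in 50 µL. Unbound RNA was separated by 8% native PAGE and sequenced. Relative association constants came from read-count changes of each RNA species compared with the control reaction, normalised to the cognate motif.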
row,Binder,binding signal
1,B1,0.0968 KA relative to UGCAUGU
2,B2,0.148 KA relative to UGCAUGU
3,B3,0.156 KA relative to UGCAUGU
4,B4,0.0522 KA relative to UGCAUGU
5,B5,0.145 KA relative to UGCAUGU
6,B6,0.0751 KA relative to UGCAUGU
7,B7,0.232 KA relative to UGCAUGU
8,B8,0.119 KA relative to UGCAUGU
9,B9,0.503 KA relative to UGCAUGU
10,B10,0.148 KA relative to UGCAUGU
11,B11,0.108 KA relative to UGCAUGU
12,B12,0.167 KA relative to UGCAUGU
13,B13,0.511 KA relative to UGCAUGU
14,B14,0.084 KA relative to UGCAUGU
15,B15,0.141 KA relative to UGCAUGU
16,B16,0.461 KA relative to UGCAUGU

row,Binder,binding signal
1,B17,0.119 KA relative to UGCAUGU
2,B18,0.39 KA relative to UGCAUGU
3,B19,0.0725 KA relative to UGCAUGU
4,B20,0.522 KA relative to UGCAUGU
5,B21,0.0947 KA relative to UGCAUGU
6,B22,0.263 KA relative to UGCAUGU
7,B23,0.145 KA relative to UGCAUGU
8,B24,0.437 KA relative to UGCAUGU
9,B25,0.0666 KA relative to UGCAUGU
10,B26,0.309 KA relative to UGCAUGU
11,B27,0.11 KA relative to UGCAUGU
12,B28,0.134 KA relative to UGCAUGU
13,B29,0.129 KA relative to UGCAUGU
14,B30,0.0577 KA relative to UGCAUGU
15,B31,0.0735 KA relative to UGCAUGU
